{
  "source": "PubChem BioAssay (NCI)",
  "note": "About 79,000 compounds went through this panel and 15% of them were active in at least one assay; those are over-represented in the sample as a whole. Activity calls are given as the source filed them. Cut-off read from the data, not from the text of the source: active = growth inhibition above about 70%; inactive = the rest.",
  "data": [
    {"assay": "NCI Yeast Anticancer Drug Screen. Data for the cln2 rad14 strain (AID 165);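 note: 0% = growth equal to vehicle treated cultures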", "settings": "S. cerevisiae cln2 rad14 strain, at 50.0 µM, hits give high values", "summary_of_the_method": "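Growth inhibition, relative to vehicle-treated controls, is the read-out. The test organism is a yeast strain with defined genetic alterations, cln2 rad14.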", "values": [
      {"compound": "C=CCN(C)C(=O)CCCCCCCC1C(CCCCCCCC)C2(Cl)C(Cl)=C(Cl)C1(Cl)C2(Cl)Cl", "note": "(stereo not given)", "growth inhibition": "-20.5% (inactive)"},
      {"compound": "CC1=CC=NN2C(=O)[C@H](C)C2C1", "note": "(stereo not given in full)", "growth inhibition": "10.3% (inactive)"},
      {"compound": "COC1(OC)N=C(N)C2(C#N)C(C)=C3NCN(C)N=C3C12C#N", "note": "(stereo not given)", "growth inhibition": "-6.7% (inactive)"},
      {"compound": "Cn1c(=O)c2[nH]c(SCCc3ccccc3)nc2n(C)c1=O", "growth inhibition": "-39.1% (inactive)"},
      {"compound": "CCCCCC[C@H](C/C=C\\CCCCCCCC(=O)OCCCC)OC(C)=O", "growth inhibition": "-14.2% (inactive)"},
      {"compound": "CCOc1ccccc1NCN1C(=O)c2ccccc2C1=O", "growth inhibition": "-8.65% (inactive)"},
      {"compound": "CC(=O)C(C)(C)CCC(C)(C)C(C)=O", "growth inhibition": "13.1% (inactive)"},
      {"compound": "ClC(Cl)(Cl)C1CCC2CCCC21", "note": "(stereo not given)", "growth inhibition": "6.1% (inactive)"},
      {"compound": "O=S(=O)(O)c1cc(N=Nc2cc(S(=O)(=O)O)c3ccccc3c2O)ccc1/C=C/c1ccc(N=Nc2cc(S(=O)(=O)O)c3ccccc3c2O)cc1S(=O)(=O)O", "growth inhibition": "13.7% (inactive)"},
      {"compound": "C/C(=N\\Nc1ccccc1)c1sc(-c2nc(C)c(/C(C)=N/Nc3ccccc3)s2)nc1C", "growth inhibition": "-29% (inactive)"},
      {"compound": "CC(C)(C)C(=O)Nc1c(Cl)c(C2CC2)nn1-c1ccccc1", "growth inhibition": "11.3% (inactive)"},
      {"compound": "CC1(C)SC(C)(C)C1=O", "growth inhibition": "-36.8% (inactive)"},
      {"compound": "CC(=O)OCC1OC(n2ccc(=O)[nH]c2=O)CC1N=[N+]=[N-]", "note": "(stereo not given)", "growth inhibition": "-48.3% (inactive)"},
      {"compound": "O=C(Nc1cccc(Cl)c1)c1cc2cc(N=Nc3ccc(Br)cc3)ccc2oc1=O", "growth inhibition": "29.1% (inactive)"},
      {"compound": "CC(CN(C)C)CN1c2ccccc2Sc2ccccc21", "note": "(stereo not given)", "growth inhibition": "-2.95% (inactive)"},
      {"compound": "COC1=C(OC)C(=O)C(Sc2ccc3ccccc3c2)=C(Cl)C1=O", "growth inhibition": "94.4% (active)"},
      {"compound": "C[Si](C)(C)c1ccc(-c2ccccc2)cc1", "growth inhibition": "-61.7% (inactive)"},
      {"compound": "Cc1nc(Nc2ccc(Cl)cc2)c2cnn(-c3ccccc3)c2n1", "growth inhibition": "-35.9% (inactive)"},
      {"compound": "ClCCOC(c1ccc(Cl)cc1)c1ccc(Cl)cc1", "growth inhibition": "-12.9% (inactive)"},
      {"compound": "Cc1ccc(OCC(=O)C2CSc3ccc(Cl)cc32)cc1", "note": "(stereo not given)", "growth inhibition": "70.6% (active)"},
      {"compound": "OCc1ccccc1F", "growth inhibition": "-15.3% (inactive)"},
      {"compound": "C/C(CCn1[nH]c(=O)ccc1=O)=N\\N=C(N)N", "growth inhibition": "-4.85% (inactive)"},
      {"compound": "S=C(N/N=C1\\CSCc2ccccc21)Nc1cc(Cl)ccc1Cl", "growth inhibition": "10.2% (inactive)"},
      {"compound": "O=c1/c(=C/c2ccco2)sc2nc3ccccc3n12", "growth inhibition": "29.8% (inactive)"},
      {"compound": "CO/N=C1\\CC(NC(=O)C(F)(F)F)c2ccsc21", "note": "(stereo not given)", "growth inhibition": "13.3% (inactive)"},
      {"compound": "COc1cc(NCCCCCNC(C)C)c2nccc(C)c2c1", "growth inhibition": "28.6% (inactive)"},
      {"compound": "Cc1ccc(N(C)C(=O)Nc2ccccc2)c(C)c1", "growth inhibition": "-20.6% (inactive)"},
      {"compound": "CC(=O)n1cc(CS)c(=O)[nH]c1=O", "growth inhibition": "-15.2% (inactive)"},
      {"compound": "Cc1cccc(C)c1/[N+]([O-])=C/c1cccc([N+](=O)[O-])c1", "growth inhibition": "-29.4% (inactive)"},
      {"compound": "COc1nc(C(O)C2OC(C)(C)OCC2O)[nH]c1C#N", "note": "(stereo not given)", "growth inhibition": "10.7% (inactive)"},
      {"compound": "COC(CN(C)C(=S)Nc1cccc2ccccc12)OC", "growth inhibition": "-11.7% (inactive)"},
      {"compound": "N#CC(C#N)c1ccc(C(C#N)C#N)cc1", "growth inhibition": "-16% (inactive)"},
      {"compound": "CCCC1c2c(ccc3ccccc23)Oc2ccc3ccccc3c21", "growth inhibition": "-2% (inactive)"},
      {"compound": "c1ccc2c(c1)ccc1c3ccccc3ncc21", "growth inhibition": "35.5% (inactive)"},
      {"compound": "C=CCNC(=S)Nc1c(C)cc(C)cc1C", "growth inhibition": "-51.4% (inactive)"},
      {"compound": "CCn1c2ccc(N(C)C)cc2c2cc(N(C)C)ccc21", "growth inhibition": "-38.8% (inactive)"},
      {"compound": "CC1(C)OC2(CC1C1(C)C=CC(=O)O1)CC1(O)C(CCC34CC13C(=O)OC4c1ccoc1)O2", "note": "(stereo not given)", "growth inhibition": "24.7% (inactive)"},
      {"compound": "COc1ccc(Cl)cc1NC(=O)Oc1cc2ccccc2cc1C(=O)Nc1ccccc1", "growth inhibition": "-25.1% (inactive)"},
      {"compound": "O=C(O)C(Cc1ccc(OS(=O)(=O)Cc2ccccc2)cc1)NS(=O)(=O)Cc1ccccc1", "note": "(stereo not given)", "growth inhibition": "5.1% (inactive)"},
      {"compound": "O=C1OC(c2ccccc2Cl)Sc2ccccc21", "note": "(stereo not given)", "growth inhibition": "-30.7% (inactive)"}
    ]},
    {"assay": "NCI Yeast Anticancer Drug Screen. Data for the bub3 strain (AID 167)", "settings": "S. cerevisiae bub3 mutant strain, at 50.0 µM, hits give high values", "summary_of_the_method": "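Steps: expose the mutant yeast strain to compound; grow alongside vehicle-treated cultures; measure growth; express inhibition against the vehicle cultures.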", "values": [
      {"compound": "C=CCN(C)C(=O)CCCCCCCC1C(CCCCCCCC)C2(Cl)C(Cl)=C(Cl)C1(Cl)C2(Cl)Cl", "note": "(stereo not given)", "growth inhibition": "-1.5% (inactive)"},
      {"compound": "CC1=CC=NN2C(=O)[C@H](C)C2C1", "note": "(stereo not given in full)", "growth inhibition": "-9.05% (inactive)"},
      {"compound": "COC1(OC)N=C(N)C2(C#N)C(C)=C3NCN(C)N=C3C12C#N", "note": "(stereo not given)", "growth inhibition": "-33.8% (inactive)"},
      {"compound": "Cn1c(=O)c2[nH]c(SCCc3ccccc3)nc2n(C)c1=O", "growth inhibition": "10.3% (inactive)"},
      {"compound": "CCCCCC[C@H](C/C=C\\CCCCCCCC(=O)OCCCC)OC(C)=O", "growth inhibition": "-29.4% (inactive)"},
      {"compound": "CCOc1ccccc1NCN1C(=O)c2ccccc2C1=O", "growth inhibition": "-18.3% (inactive)"},
      {"compound": "CC(=O)C(C)(C)CCC(C)(C)C(C)=O", "growth inhibition": "8.4% (inactive)"},
      {"compound": "ClC(Cl)(Cl)C1CCC2CCCC21", "note": "(stereo not given)", "growth inhibition": "-9.1% (inactive)"},
      {"compound": "O=S(=O)(O)c1cc(N=Nc2cc(S(=O)(=O)O)c3ccccc3c2O)ccc1/C=C/c1ccc(N=Nc2cc(S(=O)(=O)O)c3ccccc3c2O)cc1S(=O)(=O)O", "growth inhibition": "45.9% (inactive)"},
      {"compound": "C/C(=N\\Nc1ccccc1)c1sc(-c2nc(C)c(/C(C)=N/Nc3ccccc3)s2)nc1C", "growth inhibition": "17.6% (inactive)"},
      {"compound": "CC(C)(C)C(=O)Nc1c(Cl)c(C2CC2)nn1-c1ccccc1", "growth inhibition": "22.4% (inactive)"},
      {"compound": "CC1(C)SC(C)(C)C1=O", "growth inhibition": "2.05% (inactive)"},
      {"compound": "CC(=O)OCC1OC(n2ccc(=O)[nH]c2=O)CC1N=[N+]=[N-]", "note": "(stereo not given)", "growth inhibition": "13.3% (inactive)"},
      {"compound": "O=C(Nc1cccc(Cl)c1)c1cc2cc(N=Nc3ccc(Br)cc3)ccc2oc1=O", "growth inhibition": "9.45% (inactive)"},
      {"compound": "CC(CN(C)C)CN1c2ccccc2Sc2ccccc21", "note": "(stereo not given)", "growth inhibition": "5.65% (inactive)"},
      {"compound": "COC1=C(OC)C(=O)C(Sc2ccc3ccccc3c2)=C(Cl)C1=O", "growth inhibition": "91.7% (active)"},
      {"compound": "C[Si](C)(C)c1ccc(-c2ccccc2)cc1", "growth inhibition": "22.5% (inactive)"},
      {"compound": "Cc1nc(Nc2ccc(Cl)cc2)c2cnn(-c3ccccc3)c2n1", "growth inhibition": "6.75% (inactive)"},
      {"compound": "ClCCOC(c1ccc(Cl)cc1)c1ccc(Cl)cc1", "growth inhibition": "0.45% (inactive)"},
      {"compound": "Cc1ccc(OCC(=O)C2CSc3ccc(Cl)cc32)cc1", "note": "(stereo not given)", "growth inhibition": "75.7% (active)"},
      {"compound": "OCc1ccccc1F", "growth inhibition": "-15.1% (inactive)"},
      {"compound": "C/C(CCn1[nH]c(=O)ccc1=O)=N\\N=C(N)N", "growth inhibition": "-1.4% (inactive)"},
      {"compound": "S=C(N/N=C1\\CSCc2ccccc21)Nc1cc(Cl)ccc1Cl", "growth inhibition": "23.9% (inactive)"},
      {"compound": "O=c1/c(=C/c2ccco2)sc2nc3ccccc3n12", "growth inhibition": "30.1% (inactive)"},
      {"compound": "CO/N=C1\\CC(NC(=O)C(F)(F)F)c2ccsc21", "note": "(stereo not given)", "growth inhibition": "-2.8% (inactive)"},
      {"compound": "COc1cc(NCCCCCNC(C)C)c2nccc(C)c2c1", "growth inhibition": "27.9% (inactive)"},
      {"compound": "Cc1ccc(N(C)C(=O)Nc2ccccc2)c(C)c1", "growth inhibition": "4.55% (inactive)"},
      {"compound": "CC(=O)n1cc(CS)c(=O)[nH]c1=O", "growth inhibition": "-2.6% (inactive)"},
      {"compound": "Cc1cccc(C)c1/[N+]([O-])=C/c1cccc([N+](=O)[O-])c1", "growth inhibition": "10% (inactive)"},
      {"compound": "COc1nc(C(O)C2OC(C)(C)OCC2O)[nH]c1C#N", "note": "(stereo not given)", "growth inhibition": "2.35% (inactive)"},
      {"compound": "COC(CN(C)C(=S)Nc1cccc2ccccc12)OC", "growth inhibition": "-6.2% (inactive)"},
      {"compound": "N#CC(C#N)c1ccc(C(C#N)C#N)cc1", "growth inhibition": "-12.3% (inactive)"},
      {"compound": "CCCC1c2c(ccc3ccccc23)Oc2ccc3ccccc3c21", "growth inhibition": "-13.7% (inactive)"},
      {"compound": "c1ccc2c(c1)ccc1c3ccccc3ncc21", "growth inhibition": "0.75% (inactive)"},
      {"compound": "C=CCNC(=S)Nc1c(C)cc(C)cc1C", "growth inhibition": "4.3% (inactive)"},
      {"compound": "CCn1c2ccc(N(C)C)cc2c2cc(N(C)C)ccc21", "growth inhibition": "-18.5% (inactive)"},
      {"compound": "CC1(C)OC2(CC1C1(C)C=CC(=O)O1)CC1(O)C(CCC34CC13C(=O)OC4c1ccoc1)O2", "note": "(stereo not given)", "growth inhibition": "14.9% (inactive)"},
      {"compound": "COc1ccc(Cl)cc1NC(=O)Oc1cc2ccccc2cc1C(=O)Nc1ccccc1", "growth inhibition": "-3.25% (inactive)"},
      {"compound": "O=C(O)C(Cc1ccc(OS(=O)(=O)Cc2ccccc2)cc1)NS(=O)(=O)Cc1ccccc1", "note": "(stereo not given)", "growth inhibition": "12.4% (inactive)"},
      {"compound": "O=C1OC(c2ccccc2Cl)Sc2ccccc21", "note": "(stereo not given)", "growth inhibition": "55.8% (inactive)"}
    ]}
  ]
}
